According to the supplement of paper PMC3545927:
Some of the results follow. The true hit rate is not given.

Target: furin, P09958
Test: furin cleavage Z-score vs untreated control; higher = more cleavage, active = 3.5 or more, inactive = 1 or less, 8 variable residues between constant flanks
In short: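 Abundance of DNA freed from bead-bound 8-mer peptide–cDNA fusions by purified furin was measured as sequencing read counts after PCR adapter tagging. Cutting ran 7.5, 15 or 30 min in 0.01 ml of 50 mM HEPES pH 7.5 with CaCl2 and NaCl at 1:10 enzyme:substrate. The cleavage Z-score expresses these log counts against furin-free reactions after lowess adjustment and median absolute deviation scaling.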

Chain of furin, P09958 (P09958 whole entry): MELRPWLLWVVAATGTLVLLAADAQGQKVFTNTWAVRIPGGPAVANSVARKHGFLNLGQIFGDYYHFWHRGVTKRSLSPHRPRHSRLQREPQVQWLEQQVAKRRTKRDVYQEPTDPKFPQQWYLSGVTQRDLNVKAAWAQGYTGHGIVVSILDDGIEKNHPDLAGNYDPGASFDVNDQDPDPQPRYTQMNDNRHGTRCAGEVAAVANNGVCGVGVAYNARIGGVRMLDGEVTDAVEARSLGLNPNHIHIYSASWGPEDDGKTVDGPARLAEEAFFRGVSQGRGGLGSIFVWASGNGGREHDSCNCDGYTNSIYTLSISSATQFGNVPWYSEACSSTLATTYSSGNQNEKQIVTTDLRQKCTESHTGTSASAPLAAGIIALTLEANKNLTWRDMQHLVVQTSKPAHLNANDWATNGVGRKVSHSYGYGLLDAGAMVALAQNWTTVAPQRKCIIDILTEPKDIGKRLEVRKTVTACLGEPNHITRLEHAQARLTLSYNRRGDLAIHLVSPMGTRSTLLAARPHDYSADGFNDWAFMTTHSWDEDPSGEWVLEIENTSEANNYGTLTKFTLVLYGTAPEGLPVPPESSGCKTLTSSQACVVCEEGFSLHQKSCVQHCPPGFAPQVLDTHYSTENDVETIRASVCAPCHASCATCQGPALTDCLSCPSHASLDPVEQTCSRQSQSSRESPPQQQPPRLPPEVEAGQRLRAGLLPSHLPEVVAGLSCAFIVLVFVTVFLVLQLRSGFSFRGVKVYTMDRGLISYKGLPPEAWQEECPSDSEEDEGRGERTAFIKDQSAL

Row | Sequence | furin cleavage Z-score (7.5 min) | furin cleavage Z-score (15 min) | furin cleavage Z-score (30 min)
1 | CAMERCSQHLAGNASASA [HC1713] | 1.58 | 0.689 (inactive) | 1.89
2 | CARLSRPDSGAGNASASA [FS-1749] | -0.794 (inactive) | -0.615 (inactive) | -0.815 (inactive)
3 | CAIPSRRPRFAGNASASA [FS-255] | 5.86 (active) | 8 (active) | 9.09 (active)
4 | CAMLSRFGRFAGNASASA [FS-692] | -0.109 (inactive) | 0.852 (inactive) | 3.08
5 | CARLSRFPRFAGNASASA [FS-490] | 8.21 (active) | 11.2 (active) | 11.1 (active)
6 | CALRHHNLVYAGNASASA [HC1386] | 1.49 | 0.243 (inactive) | 1.05
7 | CACINGVCWTAGNASASA [HC697] | -0.68 (inactive) | -1.02 (inactive) | -2.54 (inactive)
8 | CALNCNDSLNAGNASASA [HC374] | -1.18 (inactive) | -0.292 (inactive) | -1.02 (inactive)
9 | CADAESYSSMAGNASASA [HC1351] | 1.28 | 0.832 (inactive) | -0.308 (inactive)
10 | CAVLEVVTSTAGNASASA [HC2270] | 0.137 (inactive) | -0.489 (inactive) | -0.471 (inactive)
11 | CAISLRFKRTAGNASASA [FS-172] | 7.22 (active) | 6.1 (active) | 6.83 (active)
12 | CATPGDPKRTAGNASASA [FS-510] | -0.0828 (inactive) | 0.23 (inactive) | -0.487 (inactive)
13 | CASPGRHKRTAGNASASA [FS-380] | 8.84 (active) | 8.17 (active) | 6.66 (active)
14 | CAVLHRNKRTAGNASASA [FS-1661] | 9.47 (active) | 9.94 (active) | 9.22 (active)
15 | CAVLRRDVITAGNASASA [FS-2855] | 0.181 (inactive) | -1.21 (inactive) | 0.595 (inactive)
16 | CAVLGRKKRTAGNASASA [FS-1102] | 8.65 (active) | 9.15 (active) | 8.6 (active)
17 | CASPGRSARPAGNASASA [FS-93] | -1.18 (inactive) | -1.19 (inactive) | -1.31 (inactive)
18 | CAYNPPLVETAGNASASA [HC1307] | -1.06 (inactive) | -1.13 (inactive) | -1.23 (inactive)
19 | CADVEVVTSTAGNASASA [HC2290] | 1.98 | 0.479 (inactive) | 0.627 (inactive)
20 | CAYSGGDIYHAGNASASA [HC1648] | -0.433 (inactive) | -0.656 (inactive) | -0.39 (inactive)
21 | CAMHTRCHCGAGNASASA [HC1173] | -0.571 (inactive) | -2.41 (inactive) | -1.42 (inactive)
22 | CATRTIASPKAGNASASA [HC704] | 1.03 | 0.625 (inactive) | -0.793 (inactive)

Row | Sequence | furin cleavage Z-score (7.5 min) | furin cleavage Z-score (15 min) | furin cleavage Z-score (30 min)
23 | CAWRVDGIMHAGNASASA [HC1170] | 1.37 | 0.67 (inactive) | 0.743 (inactive)
24 | CAPPPKSPPVAGNASASA [HC1319] | -0.03 (inactive) | -0.325 (inactive) | 0.671 (inactive)
25 | CAPPPRKKRTAGNASASA [HC1323] | 12.7 (active) | 14.5 (active) | 10.1 (active)
26 | CAILSRAKRPAGNASASA [FS-252] | 0.222 (inactive) | -1.38 (inactive) | 0.306 (inactive)
27 | CAELGDDGRTAGNASASA [FS-1627] | -0.885 (inactive) | -0.821 (inactive) | -0.581 (inactive)
28 | CAQLLRKKRPAGNASASA [FS-479] | 2.18 | 1.54 | 4.39 (active)
29 | CAIRSGKKRTAGNASASA [FS-669] | -1.71 (inactive) | -0.504 (inactive) | -0.845 (inactive)
30 | CAELLRKKRTAGNASASA [FS-991] | 5.51 (active) | 6.85 (active) | 6.38 (active)
31 | CAAAQTFLATAGNASASA [HC693] | -1.34 (inactive) | -1.47 (inactive) | -1.85 (inactive)
32 | CACTPCSAHLAGNASASA [HC2480] | 2.02 | 1.15 | 0.414 (inactive)
33 | CAHYPCTINYAGNASASA [HC469] | -0.918 (inactive) | -0.579 (inactive) | 0.122 (inactive)
34 | CAMEECSGHLAGNASASA [HC1736] | -0.517 (inactive) | -0.79 (inactive) | 1.12
35 | CAVWCCSMSYAGNASASA [HC2008] | 1.84 | -0.334 (inactive) | 1.13
36 | CANMWRCPRQAGNASASA [FS-181] | 1.61 | -1.4 (inactive) | -1.2 (inactive)
37 | CACLRRRRRQAGNASASA [FS-1623] | 8.28 (active) | 7.74 (active) | 5.47 (active)
38 | CAIFRRRPRQAGNASASA [FS-801] | 5.14 (active) | 4.22 (active) | 2.76
39 | CAEQRRRRRQAGNASASA [FS-234] | 8.68 (active) | 6.63 (active) | 6.29 (active)
40 | CAGREERRRQAGNASASA [FS-787] | -0.438 (inactive) | -0.529 (inactive) | 0.464 (inactive)
41 | CARLRKCVEQAGNASASA [FS-1860] | -0.549 (inactive) | 0.53 (inactive) | 1.14
42 | CASPQRRRRQAGNASASA [FS-1415] | 7.36 (active) | 8.25 (active) | 6.4 (active)
43 | CAIGGRFDRQAGNASASA [FS-1012] | -1.34 (inactive) | 2.43 | 1.03
